This is part of a sample that, as a whole, favours compounds with a hit. Of some 83,000 tested, about 20% had one in any assay.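 Method: cells in 96-well plates; compound added at one concentration; 48 h incubation; percent growth measured; values under 10 scored active.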 Values without a mark were called inactive. Calls of active or inactive are those of the source.

Here are results for 40 compounds from PubChem BioAssay (NCI).

This experiment deals with HL-60(TB) leukemia. As to the kind of experiment: NCI-60 one-dose screen, 48 h (100 = growth as untreated, 0 = no growth, -100 = all killed). The following applies: 10 µM unless noted.
Consider `O=C1NC(=O)C(=Cc2cn(Cc3cn(Cc4ccc(Cl)cc4Cl)nn3)c3ccccc23)C(=O)N1`, for which the growth was 73.8%.

Take `COc1ccc(NC(=O)c2cc(NCc3cc(O)ccc3O)ccc2O)cc1`: the growth was 43.8%.

Turning to `CCCCC(=O)c1ccc(OC)cc1`, the growth is 92.6%.

For the compound `C#CCOc1cccc(-c2ncc3cc(NC(=O)CCl)ccc3n2)c1`, the growth is 14.3%.

In the case of `O=C(Nc1cccnc1)c1ccc2ccc3ccc(C(=O)Nc4cccnc4)nc3c2n1`, the growth is 37.1%.

With `CC1=C2C(=C[C@@](C)(CO)[C@@H]2OC(=O)N(C)CCN(C)C(=O)OC(C)(C)C)C(=O)[C@](C)(O)C12CC2`, the growth was 46.1%.

Consider `O=C(CCN1CCCCC1)c1ccc2ccccc2c1`, for which the growth is 112%.

For the compound `CCOC(=O)c1cn2ncnc(Oc3ccc(NC(=O)NCCN(C)C)c(Cl)c3)c2c1C`, the growth is 98.6%.

For `COC(=O)N[C@@H](C)CNc1nccc(-c2cn(C(C)C)nc2-c2cc(Cl)cc(NS(C)(=O)=O)c2F)n1`, the growth was 26.6%.

In the case of `CCCCC(CC)COC(=O)C[N+](C)(C)CCOC(c1ccccc1)c1ccccc1` (stereo not given), the growth was -56.7% (active).

Turning to `N#C/C(=C\c1ccc(-c2cc(C(F)(F)F)ccc2Cl)o1)c1nc(-c2ccco2)cs1`, the growth is 89.2%.

For the compound `CC1(C)[C@@H](NOCCCN)CC[C@]2(C)[C@H]3C(=O)C=C4[C@@H]5C[C@](C)(C(=O)O)CC[C@]5(C)CC[C@@]4(C)[C@]3(C)CC[C@@H]12`, the growth was -31.3% [100 µM] (active).

With `COc1ncc(-c2ccc3nccc(C#CCN4CCN(S(C)(=O)=O)CC4)c3c2)cc1NS(=O)(=O)c1ccc(F)cc1F`, the growth was -18.6% (active).

On to `Nc1cc2c(cc1Br)-c1c(C(=O)O)cccc1C2O` (stereo not given), for which the growth was 77.8%.

For `O=C(COc1ccc(/C=C2\Oc3ccccc3C2=O)cc1)c1ccc(Cl)cc1`, the growth is 94.5%.

As for `C=C(C)[C@@H]1CC[C@]2(C(=O)N3CCOCC3)CC[C@]3(C)[C@H](CC[C@@H]4[C@@]5(C)C/C(=C/c6ccncc6)C(=O)C(C)(C)[C@@H]5CC[C@]43C)[C@@H]12`, the growth is 26.2%.

For `COc1ccc(C2C3=C(COC3=O)N(CCO)c3cc4c(cc32)OCO4)cc1OC` (stereo not given), the growth is 65.7%.

Consider `CCCC(=O)Nc1ccccc1C(=O)O`, for which the growth is 94.1%.

Consider `CC1(O)COCCCCOc2c(CN)cccc2NC(=O)c2nc(cnc2N)-c2ccc(cc2)S(=O)(=O)C(C)(C)C1` (stereo not given), for which the growth is -54.7% (active).

In the case of `COc1cc(C2=NN(C=O)C(c3cccc(Nc4ccnc5cc(Cl)ccc45)c3)C2)cc(OC)c1OC` (stereo not given), the growth was 75.4%.

For the compound `Nc1nc2ncc(CCNc3ccc(C(=O)O)cc3)nc2c(=O)[nH]1`, the growth was 58.2%.

For `COc1ccc2nc3cc(Cl)ccc3c(Nc3cc(CN4CCCC4)c(O)c(CN4CCCC4)c3)c2n1`, the growth is -20.4% (active).

With `CN(C)CCN(C)CC(C)(C)C(=O)/C=C/c1ccc(Cl)c(Cl)c1`, the growth is -41.9% [100 µM] (active).

As for `CC(C)C1=NOC(=O)C1=Cc1cn(-c2ccccc2)nc1-c1cccc([N+](=O)[O-])c1`, the growth is -4.77% (active).

As for `CCc1cc(C)cc(O)c1`, the growth was 105%.

Turning to `COc1ccc2c(c1)c(-c1ccc(-c3cn(C)c4ccc(OC)cc34)o1)cn2C`, the growth is -23% (active).

Consider `CCN(CC)c1ccc2nc3c4ccccc4c(=O)cc-3n(-c3ccccc3)c2c1`, for which the growth is -26.7% (active).

Turning to `O=C(/C=C\c1ccc2c(c1)OCO2)/C=C/c1ccc2c(c1)OCO2`, the growth is 42.8%.

Consider `C(=C\c1n(Cc2ccc3ccccc3c2)c(-c2ccccc2)c(-c2ccccc2)[n+]1Cc1ccc2ccccc2c1)/c1ccccc1`, for which the growth is -42% (active).

In the case of `COc1cc(-c2cc(C(=O)Nc3nc4ccccc4s3)nc3cc(-c4ccccc4)nn23)cc(OC)c1OC`, the growth was 48.3%.

As to `CCCN1CCN(c2ccc3nc(-c4ccc5nc(-c6cc(OC)c(OC)c(OC)c6)[nH]c5c4)[nH]c3c2)CC1`, the growth is 97.4%.

With `COC(=O)/C=C1\S/C(=N\NC(=O)c2cc3ccc2/C=C\c2ccc(cc2)/C=C\3)N(c2ccccc2)C1=O`, the growth was 16.4%.

With `NS(=O)(=O)c1ccc(CCN=C=S)cc1`, the growth is -2.31% (active).

For the compound `O=S(=O)(NCCNc1nccc(-c2c(-c3ccc(F)c(O)c3)nc3occn23)n1)c1ccccc1`, the growth is 63.6%.

Turning to `FC(F)(F)c1cccc(-c2cn3c(ccc4ccccc43)n2)c1`, the growth is 114%.

As for `O=C1OCCCCCCCCCC#Cc2ccccc21`, the growth is 88.7%.

Regarding `c1cc2c(cc1-c1cnc3nonc3n1)OCO2`, the growth is 0.978% (active).

`CC(C)/C=C/CC[C@](C)(O)[C@H]1CC[C@]2(C)[C@@H]1CC[C@@H]1[C@@]3(C)C/C(=C/c4cccc(C(F)(F)F)c4)C(=O)C(C)(C)[C@@H]3CC[C@]12C`: the growth is 92.9%.

Regarding `O=C1C=CC(=Nc2cc(Br)c(O)c(Br)c2)C=C1`, the growth is 29.9%.

In the case of `O=C1NCCc2c1noc2-c1ccccc1`, the growth was 102%.
